# A number with no mark means an inactive call. The rule behind the calls is not given here.
# Test system: HIV-1 nucleocapsid protein NCp7 (binding to TG oligonucleotide)
# Assay: HIV Nucleocapsid (AID 346);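 note: potency is for inhibitors that block NC binding and lower polarization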
# Settings: HIV-1 NC / fluorescein-TGTGTGTG probe, fluorescence polarization
# In short: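 Reagents dispensed (10 nM TG4xF, 100 nM HIV-1 NC), plates spun, compounds pin-transferred, then incubated 1 hr at room temperature before FP imaging. Buffer: Hepes pH 7.5, 250mM NaCl, 1uM ZnCl2, 100 uM TCEP, 5 mM 2-mercaptoethanol.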
# Potency is the fitted concentration of half-maximal effect.
row,Compound,Potency [µM]
1,CC(C)CN1CC[C@@]2(CCCN(C(=O)c3cccc(F)c3)C2)C1,> 20
2,COc1cccc(-c2cc(NCc3cccc(C)c3)ncn2)c1,> 20
3,COc1ncc2nc(C)c(=O)n(C3CC3)c2n1,> 20
4,COC(=O)N1CCC[C@@]2(CCN(Cc3cc(C(F)(F)F)cc(C(F)(F)F)c3)C2)C1,> 20
5,CN(C)c1ccc(-c2nccc(NCc3cccs3)n2)cc1,> 20
6,COc1ccc(C(=O)N2CCC[C@@]3(CCN(c4ccncc4)C3)C2)cc1,> 20
7,COc1ccccc1CN1CC2(CCN(S(=O)(=O)c3ccccc3)CC2)C1,> 20
8,Cc1nc2cnc(N3CCOCC3)nc2n(C2CC2)c1=O,> 20
9,COc1cccc(-c2nc(NCc3ccccc3OC)c3ccccc3n2)c1,> 20
10,COc1cccc(-c2nccc(N(C)Cc3ccco3)n2)c1,> 20
11,CN(C)c1ccc(-c2ccc3ncnc(NCc4ccccc4)c3c2)cc1,> 20
12,CN(C)c1ncc2nc(-c3ccccc3)c(=O)n(CCc3ccccc3)c2n1,> 20
13,c1ccc2c(N3CCOCC3)nc(-c3ccoc3)nc2c1,> 20
14,CN1CCN(c2ncncc2-c2ccoc2)CC1,> 20
15,CN(C)c1ccc(-c2cncnc2NCCN2CCOCC2)cc1,> 20
16,CS(=O)(=O)N1CCC[C@@]2(CCN(Cc3nccs3)C2)C1,> 20

# Reference: PubChem BioAssay (NCATS)
